MCL1-BIM inh = inhibitors of MCL1 binding to BIM-BH3, primary screen, biochemical, fluorescence polarization | inhibition, % at 10.9 µM | hit rate 0.68% among 320,000 | AID 2057, 2009 | GST-MCL1 / FITC-Bim-BH3 fluorescence polarization | Induced myeloid leukemia cell differentiation protein Mcl-1 (Homo sapiens), Q07820;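 active means inhibition above the mean inhibition of all tested compounds plus 3 SD, set per campaign, cut at about 40% in these data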;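 further: 0% = DMSO wells and 100% = unlabeled Bim-BH3 peptide control; higher means more loss of mP so more displacement of Bim peptide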
GLD-1 RNA inh = GLD-1/TGE RNA complex disruptors, primary screen, biochemical, fluorescence polarization | Female germline-specific tumor suppressor gld-1 (Caenorhabditis elegans), Q17339 | purified GLD-1 + fluorescein TGE RNA | inhibition, % at 5.96 µM | hit rate 0.44% among 320,000 | AID 2280, 2010;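 active means percent inhibition above a per-plate cutoff, the plate mean of test compounds plus 3 SD, cut at about 30% in these data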;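 further: 0% = DMSO wells with GLD-1 and probe and 100% = wells lacking GLD-1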
MEX-5 binding = MEX-5 zinc finger RNA-binding disruptors – biochemical, C. elegans, fluorescence polarization, MLPCN library, primary screen; activity score (negative = inhibition of binding), % at 10 µM; Zinc finger protein mex-5 (Caenorhabditis elegans), Q9XUB2; hit rate 0.38% among 300,000; MEX-5/FITC-TCR2 RNA binding; active compounds read low;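 active means inhibition past about -25% in most replicates, and total fluorescence under double the plate's negative control median, limit read from the data; inconclusive means replicates evenly split on the limit, or fluorescence at least double controls; inactive means too little inhibition in most replicates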;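 further: 0% = DMSO and -100% = 5 µM competing unlabeled TCR2 RNA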
EBV gp42 block = Epstein-Barr virus gp42 inhibitors, primary screen, biochemical, uHTS, fluorescence polarization; Fluorescence polarization binding assay, mP read-out; inhibition, % (tested at 21.74 µM); hit rate 0.42% among 220,000; AID 1085, 2008; in the data active means inhibition above about 50%
Bcl-xL primary = inhibitors of human Bcl-xL, primary screen, biochemical, fluorescence polarization, HTS; GST-Bcl-xL / FITC-Bim BH3 peptide fluorescence polarization; Bcl-2-like protein 1 (Homo sapiens), Q07817; inhibition, % at 10.9 µM; hit rate 0.7% among 320,000; AID 2129, 2009;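 active means inhibition above the mean of all tested compounds plus 3 SD, cutoff set per campaign, cut at about 30% in these data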;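 further: 0% = DMSO wells and 100% = unlabeled Bim-BH3 peptide competitor; inhibitors lower millipolarization by displacing the labeled peptide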
E coli Lon inh = inhibitors of E. coli Lon protease, primary screen, biochemical, fluorescence polarization; purified E. coli Lon protease; inhibition, % at 7.94 µM; hit rate 0.42% among 360,000; AID 602123, 2011; in the data active means inhibition above about 13%, passing the limit was not always enough;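 further: 0% = enzyme with probe and DMSO and 100% = no enzyme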
Target sequence (P0A9M0 whole entry, looked up): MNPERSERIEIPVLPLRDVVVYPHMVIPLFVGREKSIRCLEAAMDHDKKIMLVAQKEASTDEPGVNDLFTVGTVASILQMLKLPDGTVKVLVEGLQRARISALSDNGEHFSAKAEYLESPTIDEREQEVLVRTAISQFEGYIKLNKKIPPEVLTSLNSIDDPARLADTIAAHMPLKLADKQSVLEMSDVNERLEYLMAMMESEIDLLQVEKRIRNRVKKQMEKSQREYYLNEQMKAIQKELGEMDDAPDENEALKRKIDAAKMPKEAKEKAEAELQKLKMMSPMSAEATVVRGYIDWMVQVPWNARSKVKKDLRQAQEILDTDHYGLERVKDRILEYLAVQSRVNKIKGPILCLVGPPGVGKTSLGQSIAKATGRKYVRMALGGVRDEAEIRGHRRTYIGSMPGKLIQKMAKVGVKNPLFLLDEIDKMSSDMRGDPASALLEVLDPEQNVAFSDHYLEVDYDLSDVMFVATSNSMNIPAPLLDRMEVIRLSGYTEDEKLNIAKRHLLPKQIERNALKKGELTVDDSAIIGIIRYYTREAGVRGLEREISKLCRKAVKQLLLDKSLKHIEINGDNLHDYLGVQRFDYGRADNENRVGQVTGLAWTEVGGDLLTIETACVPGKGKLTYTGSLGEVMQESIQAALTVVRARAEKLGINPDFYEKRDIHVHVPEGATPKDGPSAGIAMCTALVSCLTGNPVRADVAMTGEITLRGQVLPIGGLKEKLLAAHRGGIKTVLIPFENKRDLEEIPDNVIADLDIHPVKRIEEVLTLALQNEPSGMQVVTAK
Bcl-xL conf = Bcl-xL inhibitors blocking Bim BH3 binding, confirmation, counter-screen for MCL1 inhibitor project, biochemical, fluorescence polarization; shares compounds with MCL1-BIM inh; GST-Bcl-xL / FITC-Bim BH3 peptide FP binding; inhibition, % at 10.9 µM; hit rate 54% among 1,700;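 active means inhibition above a cutoff equal to the mean inhibition of all tested compounds plus 3 SD, cut at about 30% in these data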;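 further: 0% = DMSO wells and 100% = unlabeled Bim BH3 control peptide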
MCL1 inh confirm = inhibitors of MCL1 binding to BIM-BH3, confirmation, biochemical, fluorescence polarization, triplicate; shares compounds with MCL1-BIM inh; AID 2168, 2009; GST-MCL1 / FITC-Bim-BH3 fluorescence polarization; inhibition, % at 10.9 µM; hit rate 61% among 1,700;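 active means inhibition above the average of all tested compounds plus 3 SD, cut at about 40% in these data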;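 further: 0% = DMSO wells and 100% = unlabeled Bim-BH3 control peptide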
Numbers without * were called inactive; u = inconclusive; x = no result shown; + = active, no number. An excerpt weighted towards active compounds, which were near 1.4% of everything screened.

SMILES	MCL1-BIM inh	GLD-1 RNA inh	MEX-5 binding	EBV gp42 block	Bcl-xL primary	E coli Lon inh	others
Cc1ccc(N2C(=O)NC(=O)/C(=C\c3cn(CC(=O)O)c4ccccc34)C2=O)cc1	-12.2	-18.1	u	x	3.5	-42.0
C/C=C(\C)C(=O)OC1C(C)=C2C(C1OC(=O)CCCCC)C(C)(OC(C)=O)CC(OC(=O)CCC)C1(O)C2OC(=O)C1(C)O (stereo not given)	3.2	10.6	0.9	-11.8	0.7	x
Oc1c(Br)c(Br)c(Br)c(Br)c1Br	72.9*	10.1	x	x	3.4	0.2	Bcl-xL conf=22.9;MCL1 inh confirm=54.8*
COc1ccc2c(c1O)-c1c(OC)c(OC)cc3c1[C@H](C2)N(C)CC3	2.7	-0.5	x	x	7.7	-3.0
CN(C)CC1CSCCC1(O)c1ccccc1 (stereo not given)	8.6	-2.6	-2.0	-20.5	7.6	1.1
CCOC(=O)CNC(=O)N1Cc2cc(N3CCOCC3)ccc2-n2nncc2C1	x	x	x	x	x	-7.5
C=CCn1c(O)c(C(CC)=Nc2ccc(N(C)C)cc2)c(=O)[nH]c1=O	45.3*	21.8	-1.1	-15.2	29.1	9.2	Bcl-xL conf=18.0;MCL1 inh confirm=9.6
O=C(O)CCC(=O)NCCC1=c2ccccc2=N/C1=C\c1c(O)n(Cc2ccc(F)cc2)c(=S)[nH]c1=O	8.1	4.8	-1.2	81.6*	7.4	-4.8
CC12C(C(=O)O)C1(c1ccccc1)C2C(=O)O (stereo not given)	x	x	x	x	x	-14.8
Nc1ccccc1C(=O)OCC(=O)c1ccc2c(c1)OCCO2	-1.3	2.1	-0.1	-0.6	3.9	-2.2
CN1/C(=C\C=C\C2=[N+](C)c3ccc4ccccc4c3C2(C)C)C(C)(C)c2ccccc21	+	179.3*	x	96.7*	189.8*	x	Bcl-xL conf=165.6*;MCL1 inh confirm=199.7*
CCN(CC)c1ccc(N=Cc2c(O)n(-c3ccc(OC)cc3)c(=O)[nH]c2=O)cc1	41.5*	-3.0	-34.4*	101.6*	25.8	-17.5	Bcl-xL conf=113.5*;MCL1 inh confirm=26.4
O=[N+]([O-])c1cc([As](=O)(O)c2ccc(O)c([N+](=O)[O-])c2)ccc1O	4.5	-2.9	1.9	-12.8	2.7	-0.5
COc1ccc2c(c1)NP(=S)(Oc1ccccc1)N2 (stereo not given)	56.7*	12.7	-46.5*	8.6	50.2*	6.7	Bcl-xL conf=56.1*;MCL1 inh confirm=82.2*
CN1C(=O)NC(=O)/C(=C\c2ccc([N+](=O)[O-])o2)C1=O	39.3	22.9	-61.0*	-3.9	38.8*	-9.2
CCN(CC)S(=O)(=O)c1ccc(C(=O)NC2CN3CCC2CC3)cc1 (stereo not given)	0.0	4.3	1.2	x	1.5	-1.8
c1ccc2c(c1)[nH]c1cnccc12	1.4	2.2	1.1	-5.3	1.7	-2.9
CCCN1CCc2cccc3c2[C@H]1Cc1ccc(O)c(O)c1-3	46.1*	15.5	-84.1*	x	32.2*	11.7	Bcl-xL conf=54.4*;MCL1 inh confirm=84.7*
C[N+]1=C(/C=C/Nc2ccccc2)C(C)(C)c2ccccc21	10.7	3.4	5.0	-24.3	4.5	-1.2
COc1ccc(N=Nc2c(O)[nH]c(=S)[nH]c2=O)cc1	-87.8	-84.6	-0.5	-125.1	-42.5	-66.2
CN1CCN(c2ccc3c(c2)S(=O)(=O)c2ccccc2C3=O)CC1	85.3*	8.0	-1.7	x	73.7*	-13.5	Bcl-xL conf=63.2*;MCL1 inh confirm=84.5*
O=c1[nH]c(=O)n(-c2cccc(Cl)c2)c(O)c1/C=N/c1ccccn1	-18.1	-13.4	-28.8*	-18.9	-14.4	-41.9
O=C1NC(=O)C(CCc2ccccn2)(Cc2ccc3c(c2)OCO3)C(=O)N1CCc1ccccc1 (stereo not given)	3.5	-2.2	-1.5	-18.2	4.9	-13.0
C[C@@H]1CN([C@H](C)CO)C(=O)CCCn2cc(nn2)CO[C@H]1CN(C)C(=O)Oc1cccc2ccccc12	x	x	x	x	x	5.2
O=C1NC(=O)N(c2ccccc2)C(=O)/C1=C\c1ccc([N+](=O)[O-])o1	41.8*	12.2	-2.0	-11.8	35.9*	x
SMILES	MCL1-BIM inh	GLD-1 RNA inh	MEX-5 binding	EBV gp42 block	Bcl-xL primary	E coli Lon inh	others
CN1C(=O)NC(=O)/C(=C/c2ccc([N+](=O)[O-])o2)C1=O	27.4	5.5	-43.4*	-9.4	30.2*	x
CCOC(=O)c1ccccc1C(=O)OCC	73.5*	43.3*	0.0	x	62.7*	7.5	Bcl-xL conf=59.8*;MCL1 inh confirm=72.3*
NS(=O)(=O)c1ccc(-c2ccc(C=C3C(=O)NC(=S)NC3=O)o2)cc1	-25.8	-4.6	-49.2*	x	-16.3	x
CCOC(=O)[C@]1(C#N)[C@@H]2C=CC(C(C)=O)=CN2[C@@H](C(N)=O)[C@@H]1c1ccsc1	95.5*	54.1*	-52.9*	70.6*	88.2*	-9.3	Bcl-xL conf=108.2*;MCL1 inh confirm=145.2*
CN1CCN(c2cccc3c2C(=O)c2ccccc2C3=O)CC1	x	x	-5.5	21.1	x	-1.1
CCOC(=O)c1cnc(SCc2ccc(Cl)c(Cl)c2)nc1N1CC1	x	x	x	x	x	7.8
CCCCn1c(O)c(C(=O)/C=C/c2c[nH]c3ccccc23)c(=O)[nH]c1=O	85.1*	28.4	-10.5	-220.0	-7.0	-53.2	Bcl-xL conf=-35.5;MCL1 inh confirm=-52.3
c1csc(CN2CCNCC2)c1	1.8	6.5	-2.5	-1.6	-1.2	-1.9
Cc1c(C)c2ccc(OCC(=O)N3C[C@H]4C[C@@H](C3)c3cccc(=O)n3C4)c(C)c2oc1=O	5.0	-1.1	0.6	x	0.6	-3.7
COC(=O)Cn1cc(C=C2C(=O)N(C)C(=O)N(C)C2=O)c2ccccc21	-14.0	-9.0	-80.1*	x	-5.0	x
CN1/C(=C\C=Nc2ccccc2)C(C)(C)c2ccccc21	2.3	4.0	-0.6	-9.6	13.5	-9.5
CSc1nc(N)c(N=Nc2ccc([As](=O)(O)O)cc2)c(=O)[nH]1	8.1	-1.8	-33.5*	-13.5	9.6	-5.7
O=C1NC(=O)C(=Cc2ccc(Sc3ccccc3)o2)C(=O)N1	12.2	-3.8	-0.2	-27.5	1.6	-24.8
COc1cc(C2(C#N)CCN(C)CC2)cc(OC)c1OC	x	x	x	x	x	4.1
CCCN1CCc2cc(O)cc3c2[C@H]1Cc1ccc(O)c(O)c1-3	36.8	1.0	-82.5*	x	32.2*	-3.0

Assay outcomes (PubChem BioAssay)
